SW480 rereplic: A quantitative high throughput screen for small molecules that induce DNA re-replication in SW480 colon adenocarcinoma cells; SW480 DNA re-replication, Hoechst DNA content imaging, 48 h; Potency, µM (highest dose often 46.1 µM), for the others: top-dose re-replication activation, usual class: activators; 340,000 compounds, 1.8% hits; AID 624297, 2012; note: % of control where 0% means no effect; nearly all actives have a fitted effect of over 55% in size
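Readout is total intensity of Hoechst-stained nuclei, excited at 405 nm and collected at 500-530 nm. Compound treatment lasted 48 hr at 37 C in 5% CO2 before staining.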
MCF10A rerep: A quantitative high throughput screen for small molecules that induce DNA re-replication in MCF 10a normal breast cells; MCF 10A DNA re-replication, Hoechst nuclear intensity, 48 h; Potency, µM (series often up to 46.1 µM), for inactives: at the top dose activity, positive = re-replication, usual class: activators; 350,000 compounds, 2.9% hits; note: % of control where 0% means no effect; nearly all actives have a fitted effect of over 50% in size
KB-3-1 tox: qHTS assay for MDR1-selective chemotherapeutics: Primary screen using the parental adenocarcinoma cell KB-3-1. AID 1347075, 2019. 400,000 compounds, 1.4% hits. Potency, µM (series often up to 46.1 µM), hits mostly cytotoxic. KB-3-1 viability, CellTiter-Glo ATP luminescence, 72 h; note: % is set by controls: 0 for no effect and ±100 for the full control effect; nearly all actives have a fitted effect of over 60% in size
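Luminescent ATP read-out (CellTiter-Glo) measures survival of drug-naive KB-3-1 cells after 72 h compound exposure at 37 °C. Titration series was screened from lowest to highest concentration, with DMSO vehicle plates as background controls.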
TSG101-PTAP inh: qHTS Assay for Iinhibitors of HIV-1 Budding by Blocking the Interaction of PTAP/TSG101. Tumor susceptibility gene 101 protein (Homo sapiens), Q99816. Fluorescence polarization, FITC-PTAP peptide / Tsg101 binding. Potency, µM (top dose mostly 115 µM), for inactives: at the highest dose activity change, negative = inhibition, hits mostly inhibitors. 340,000 tested, under 10 active; active = well fitted inhibition curve with a large enough effect in the main read-out, with a control signal flat, not every such curve was filed as active; inconclusive = small, poorly fitted or top-dose-only effect, or effect the other way, or a change in a side signal; inactive = no such curve, though single readings can be large or run the other way; note: % of control where 0% means no effect
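Fluorescence anisotropy tracks displacement of a FITC-tagged PTAP peptide (50 nM) from the Tsg101 binding domain (10 uM), following a 20 min room-temperature incubation at pH 7.5.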
RGS4 inhibitor: Inhibitors of Regulator of G Protein Signaling (RGS) 4: qHTS | Regulator of G-protein signaling 4 (Homo sapiens), P49798 | Transcreener GDP fluorescence polarization, RGS4-accelerated GTP hydrolysis | Potency, µM (highest dose often 114 µM), for the others: at the top dose activity change, negative = inhibition, usual class: inhibitors | 390,000 compounds, 0.039% hits; note: % is set by controls: 0 for no effect and ±100 for the full control effect; nearly all actives have a fitted effect of over 75% in size
Target sequence (P49798 whole entry, looked up): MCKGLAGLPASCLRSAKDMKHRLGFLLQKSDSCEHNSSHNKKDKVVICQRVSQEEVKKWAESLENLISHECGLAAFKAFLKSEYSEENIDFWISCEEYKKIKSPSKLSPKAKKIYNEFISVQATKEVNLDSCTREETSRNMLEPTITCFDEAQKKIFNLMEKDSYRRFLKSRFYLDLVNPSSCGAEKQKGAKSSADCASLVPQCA
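MLSMR compounds (23 nl, pin-transferred) preincubated 10 min at room temperature with a 500nM (2x) first reagent, then RGS4 at 900nM (2x) plus Transcreener GDP mix added; fluorescence polarization (620/688 nm) read before and after 90 min at 30 °C.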
KB-V1 cytotox: qHTS assay for MDR1-selective chemotherapeutics: Primary screen using the drug-selected MDR subline cells KB-V1; KB-V1 MDR cells viability, CellTiter-Glo, 72 h; Potency, µM (top dose mostly 46.1 µM), usual class: cytotoxic; 400,000 compounds, 3.4% hits; AID 1347076, 2019; note: % is set by controls: 0 for no effect and ±100 for the full control effect; nearly all actives have a fitted effect of over 60% in size
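KB-V1 cells (P-gp-expressing MDR subline of KB-3-1) in phenol-red-free DMEM with 10% FBS were exposed to library compounds over a concentration series for 72 h at 37 degrees C. Viability read by CellTiter-Glo luminescence; concentration-effect curves fitted after normalization.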
The depositor's hits bear a star; i = inactive; ? = inconclusive; · = no result given; [ ] = remark or other dose. In the library only some 6.6% were active in any assay of this set; here they are far more common. Unless noted, calls come from the whole dose curve; as a rule, active = well fitted curve in the direction sought with a large enough effect; inconclusive = small, poorly fitted or top-dose-only effect, or another doubt; inactive = no such curve, though single readings can be large; an effect the other way counts as inactive or inconclusive. Potency is the fitted concentration of half-maximal effect.

SMILES	SW480 rereplic	MCF10A rerep	KB-3-1 tox	TSG101-PTAP inh	RGS4 inhibitor	KB-V1 cytotox
COc1cc([N+](=O)[O-])c2ncccc2c1[N+](=O)[O-]	·	·	?	·	·	16µM*
CN(Cc1cccc(-c2ccncc2)c1)C(=O)Oc1ccccc1Cc1ccccc1	·	·	15µM*	·	·	?
CC(C)(C)n1ncc2c(=O)n(Cc3cccc(Cn4cnc5c(cnn5C(C)(C)C)c4=O)c3F)cnc21	3%[9.22 µM]	-12%	?	-3%	13%	?
CCC(=NCc1ccc(F)cc1)c1c(O)n(C)c(=O)n(C)c1=O	-20%	-2%	?	0%	-15%	15µM*
CCN(CC)C(=O)N[C@@H]1C=C2c3cccc4[nH]cc(c34)C[C@H]2N(C)C1	-6%	11%	·	·	·	·
CCN(CC)c1ccc(N=Cc2c(O)n(CCc3ccc(OC)c(OC)c3)c(=O)[nH]c2=O)cc1	?	?	?	?	-21%	16µM*
COc1ccc(S(=O)(=O)Nc2ccc3c(c2)CC(=O)N([C@@H](C)CO)C[C@H](C)[C@@H](CN(C)S(=O)(=O)c2ccc(F)cc2)O3)cc1	?	-2%	i	-4%	7%	i
CCN(CC)c1ccc(N=Cc2c(O)n(Cc3ccco3)c(=O)[nH]c2=O)cc1	70%	26µM*	i	?	-51%	i
O=C1NC(=O)N(CCc2ccc(F)cc2)C(=O)/C1=C\C=C\c1ccccc1	14%	4.1µM*	16µM*	-2%	-42%	15µM*
CCN(CC)CCO[C@H]1CC[C@@]2(C)C(=CC[C@@H]3[C@H]2CC[C@]2(C)C(=O)CC[C@H]32)C1	-4%	12%	·	·	-2%[56.9 µM]	·
CCC1(C)CC(=O)NC(=O)C1	-5%[20.6 µM]	2%[20.6 µM]	·	·	·	·
CC(C)n1cnc2c(C(=O)N[C@H]3CN4CCC3CC4)cc(Cl)cc21	·	·	·	·	4.7µM*	·
Nc1ccc2ccccc2c1	-5%	0%	i	-2%	?	i
CC1CCC[C@H](O)CCCCCc2cc(O)cc(O)c2C(=O)O1 (some centres not stated)	-39%	1%	i	3%	19%	21µM*
CCC(C(N)=O)N1CCCC1=O (configuration not stated)	-2%	-3%	·	·	·	·
CC(C)(C)c1ccc(O)cc1	0%	-2%	·	·	·	·
Nc1c(C(=O)NCC2CCCO2)c2nc3ccccc3nc2n1Cc1ccco1 (configuration not stated)	13µM*	2.6µM*	i	-6%	-20%	i
COc1ccc(C)cc1NC(=O)N(Cc1ccc2c(c1)OCO2)C1CCN(Cc2ccccc2)CC1	·	·	i	·	-5%	i
COCCCNC(=O)c1c(N)n(Cc2ccco2)c2nc3ccccc3nc12	9.2µM*	12µM*	i	-3%	-30%	i
O=C(c1ccc2c(c1)ncn2C1CCCCC1)N1CCC2(CC1)OCCO2	12µM*	13µM*	?	-8%	-28%	9.2µM*
CC(C)C[C@H]1CN([C@@H](CC(C)C)CN2CCCC2CN2C(=S)NC[C@@H]2Cc2ccc(O)cc2)C(=S)N1CC1CCCCCC1 (some centres not stated)	-36%	?	?	?	7%	?
CCCCn1c(=O)c(C(=O)NCc2ccco2)c(O)c2ccccc21	?	8%	?	-3%	11%	?

Source: PubChem BioAssay (National Center for Advancing Translational Sciences (NCATS))
